# Test results taken from PubChem BioAssay AID2061318 (National Center for Advancing Translational Sciences (NCATS), 2025).
# Records with an inconclusive call do not appear. Calls of active or inactive are those of the source. Calls come from the whole dose curve; as a rule, active = well fitted inhibition curve with a large enough effect; inconclusive = small, poorly fitted or top-dose-only effect; inactive = flat fitted curve, though single readings scatter.
# Assay: Identification of antibody-drug conjugate (ADC) payloads which are substrates of ATP-binding cassette drug efflux transporters: ABCB1-HEK293-MDR-19 cell line
# Settings: HEK293 ABCB1 (MDR-19) viability, CellTiter-Glo, 48 h
# Text: Antibody-drug conjugates (ADCs) feature an antibody recognizing a specific protein joined to a potent toxic payload. Numerous antibody-drug conjugates have received FDA approval; however, clinical resistance arises. Resistance mechanisms include decreased expression or mutation of the antibody target, impaired payload release, or increased expression of ATP-binding cassette (ABC) efflux transporters associated with multidrug resistance. We therefore sought to characterize the interaction of ABC multidrug transporters with ADC payloads. We performed a high-throughput screen with 27 common ADC payloads using cells lines expressing ABC transporters P-glycoprotein (P-gp, encoded by ABCB1) or ABCG2 (encoded by ABCG2). Confirmatory assays were also performed using cells transfected to express P-gp, ABCG2, or MRP1 (encoded by ABCC1). Several commonly used ADC payloads were substrates of P-gp, including calicheamicin gamma1, monomethyl auristatin E, DM1, and DM4. All the pyrrolobenzodiazepines tested - SJG136, SGD-1882, SG2057, and SG3199 - were substrates of P-gp, ABCG2, and MRP1. […] These findings highlight the risk of transporter-mediated resistance with certain ADC payloads and underscore the importance of selecting payloads that evade ABC transporter recognition in future ADC development.
# HEK-293 cells were transfected with empty vector (pcDNA) or vector containing the human ABCB1 (MDR-19), ABCG2 (R-5), or ABCC1 gene (MRP1) and were maintained in EMEM with 2 mg/mL G418 added to maintain transporter expression. The HeLa derivative KB-3-1 and the P-gp overexpressing KB-8-5-11 subline were maintained in DMEM; KB-8-5-11 additionally received 100 ng/mL colchicine. H460 parental cells were obtained from the Division of Cancer Treatment and Diagnosis Tumor Repository, National Cancer Institute at Frederick, MD and were cultured in RPMI. The ABCG2 expressing subline H460 MX20 was generated by selecting H460 cells in 20 nM mitoxantrone. Media in all cases was supplemented with 10% FBS and 1% penicillin-streptomycin. We explored 27 common ADC payloads, in two orthogonal, paired cell line sets-a drug selected and transfected set for each transporter--to identify substrates of the ABC transporters P-gp and ABCG2. Compounds were sourced from Levena Biopharma (San Diego, CA), Selleck Chem (Houston, TX), ChemieTek (Indianapolis, IN), or Microsource Discovery Systems (Gaylordsville, CT). Screening was performed as previously described. Briefly, cells were plated at a density of 500 cells/well in 1536 well plates with compounds added using a 1536-head pin tool (Kalypsys, San Diego CA). Cells were incubated with cytotoxic drugs and processed with CellTiter Glo reagent (Promega, Madison, WI) to determine viability after 48 hours. P-gp substrates were identified by comparing compound activity between paired sets of low-expressing (sensitive) and over-expressing (resistant) cell lines.
row,Structure (SMILES),Potency
1,COc1cccc2c1C(=O)c1c(O)c3c(c(O)c1C2=O)C[C@@](O)(C(=O)CO)C[C@@H]3O[C@H]1C[C@H](N)[C@H](O)[C@H](C)O1,748 nM (active)
2,CC(C)(C)OC(=O)Nc1ccc2[nH]c(C(=O)N3C[C@@H](CCl)c4c3cc(O)c3ccccc43)cc2c1,9.4 nM (active)
3,CN(C)CCOc1ccc2[nH]c(C(=O)N3C[C@@H](CCl)c4c3cc(O)c3ccccc43)cc2c1,0.4 nM (active)
4,COc1cc2cc(c1Cl)N(C)C(=O)C[C@H](O)[C@]1(C)O[C@H]1[C@H](C)C1C[C@@](O)(NC(=O)O1)[C@H](OC)/C=C/C=C(\C)C2,2980 nM (active)
5,COC(=O)c1cc2c3c(cc(O)c2[nH]1)N(C(=O)c1cc2cc(OC)c(OC)c(OC)c2[nH]1)CC3CCl (centres undefined),0.5 nM (active)
6,CCN[C@H]1CO[C@@H](O[C@H]2[C@H](O[C@H]3C#C/C=C\C#C[C@]4(O)CC(=O)C(NC(=O)OC)=C3/C4=C\CSSSC)O[C@H](C)[C@@H](NO[C@H]3C[C@H](O)[C@H](SC(=O)c4c(C)c(I)c(O[C@@H]5O[C@@H](C)[C@H](O)[C@@H](OC)[C@H]5O)c(OC)c4OC)[C@@H](C)O3)[C@@H]2O)C[C@@H]1OC,14.9 nM (active)
7,COc1cccc2c1C(=O)c1c(O)c3c(c(O)c1C2=O)C[C@@](O)(C(=O)CO)C[C@@H]3O[C@H]1C[C@H]2[C@H](O[C@@H]3[C@@H](OC)OCCN32)[C@H](C)O1,0.0941 nM (active)
8,CCN(C(C)=O)[C@H]1CO[C@@H](O[C@H]2[C@H](O[C@H]3C#C/C=C\C#C[C@]4(O)CC(=O)C(NC(=O)OC)=C3/C4=C\CSSSC)O[C@H](C)[C@@H](NO[C@H]3C[C@H](O)[C@H](SC(=O)c4c(C)c(I)c(O[C@@H]5O[C@@H](C)[C@H](O)[C@@H](OC)[C@H]5O)c(OC)c4OC)[C@@H](C)O3)[C@@H]2O)C[C@@H]1OC,748 nM (active)
9,CCc1c2c(nc3ccc(O)cc13)-c1cc3c(c(=O)n1C2)COC(=O)[C@]3(O)CC,11.8 nM (active)
